Reference: PubChem BioAssay (NCI)
About 83,000 compounds went through this panel and 20% of them were active in at least one assay; those are over-represented in the sample as a whole.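 Growth was measured after 48 h exposure to one concentration of compound in 96-well plates. Values under 10 count as active.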 Activity calls are given as the source filed them.

How the values were obtained:
Assay in all cases: NCI-60 one-dose screen, 48 h (100 = growth as untreated, 0 = no growth, -100 = all killed)
NCI-H23 lung = settings: 10 µM unless noted
NCI-H226 lung = settings: 10 µM unless noted
NCI-H322M lung = settings: 10 µM unless noted
NCI-H460 lung = settings: 10 µM unless noted
HOP-92 NSCLC = settings: 10 µM
NCI-H522 lung = settings: 10 µM
A549/ATCC NSCLC = settings: 10 µM unless noted
786-0 renal = settings: 10 µM unless noted
HOP-62 NSCLC = settings: 10 µM unless noted
COLO 205 colon = settings: 10 µM unless noted

Measured: growth

O=C1Nc2ccccc2/C1=C/c1cn(CC(O)Cn2cc(/C=C3\C(=O)Nc4ccccc43)c3ccccc32)c2ccccc12 (centres undefined)
active: NCI-H23 lung -67.3% | NCI-H226 lung -74.9% | NCI-H322M lung -39.1% | NCI-H460 lung -65.1% | HOP-92 NSCLC -73.9% | NCI-H522 lung -17.4% | A549/ATCC NSCLC -11.6% | 786-0 renal -70.9%

O=C1/C(=C\c2cn(-c3nc(N4CCOCC4)nc(N4CCOCC4)n3)c3ccccc23)c2ccccc2N1c1c(Cl)cccc1Cl
active: HOP-92 NSCLC 3.38%
inactive: NCI-H23 lung 79.7% | NCI-H226 lung 60.1% | NCI-H322M lung 28.2% | NCI-H460 lung 40.8% | NCI-H522 lung 75.3% | A549/ATCC NSCLC 68.4% | 786-0 renal 29.5%

C/C=C/C/C=C/[C@H](C)C[C@H](O)[C@@H]1C[C@@H]2O[C@H]2/C=C/[C@@H]2OC(C)(C)O[C@H]2/C=C/C[C@H](C)CC(=O)O1
inactive: NCI-H23 lung 36.3% | NCI-H226 lung 30.5% | NCI-H322M lung 55.5% | HOP-62 NSCLC 41.6% | A549/ATCC NSCLC 24.7% | 786-0 renal 53.5%

CC1=NN(c2cccc(Cl)c2)C(=O)/C1=C\c1cn(-c2nc(N3CCOCC3)nc(N3CCOCC3)n2)c2ccccc12
inactive: NCI-H23 lung 100% | NCI-H226 lung 99.8% | NCI-H322M lung 91.9% | NCI-H460 lung 112% | HOP-92 NSCLC 90.6% | NCI-H522 lung 88.9% | A549/ATCC NSCLC 99.2% | 786-0 renal 102%

C/C(CCC(=O)O)=N/Nc1ccc([N+](=O)[O-])cc1
inactive: NCI-H23 lung 87.8% | NCI-H226 lung 93.3% | NCI-H322M lung 93.5% | NCI-H460 lung 38% | HOP-92 NSCLC 74.9% | NCI-H522 lung 61.2% | A549/ATCC NSCLC 54% | 786-0 renal 45.7%

COc1cc2ncnc(-n3ncc4cc(NC(=O)Nc5ccc(Cl)c(Cl)c5)ccc43)c2cc1OC
active: NCI-H23 lung -54% | NCI-H226 lung -63.4% | NCI-H322M lung -46.1% | NCI-H460 lung -53.9% | HOP-92 NSCLC -57.2% | NCI-H522 lung 1.38% | A549/ATCC NSCLC 0.341% | 786-0 renal -43.4%

CCC1(CC)C(OC)NC(Br)=C(C#N)C1(C#N)C(N)=O (centres undefined)
inactive: NCI-H23 lung 99.1% | NCI-H226 lung 114% | NCI-H322M lung 118% | NCI-H460 lung 115% | HOP-92 NSCLC 77.3% | NCI-H522 lung 98% | A549/ATCC NSCLC 114% | 786-0 renal 94.3% | COLO 205 colon 126%

Cc1ccc2c(O)c(O)cc(NC(C)CCCN)c2n1 (centres undefined)
inactive: NCI-H23 lung 20.7% | NCI-H226 lung 111% | NCI-H322M lung 26% | NCI-H460 lung 107% | HOP-92 NSCLC 84.4% | NCI-H522 lung 22.3% | A549/ATCC NSCLC 84.6% | 786-0 renal 95.8% | COLO 205 colon 32.7%

CNCCCNCCCCNCCCN1C(=O)c2ccc3c4c(ccc(c24)C1=O)C(=O)N(CCCNCc1ccccc1OC)C3=O
inactive: NCI-H23 lung 24.9% | NCI-H226 lung 35.7% | NCI-H322M lung 22.8% | NCI-H460 lung 13.5% | HOP-92 NSCLC 69% | NCI-H522 lung 31.3% | A549/ATCC NSCLC 21.6% | 786-0 renal 38.6% | COLO 205 colon 10.8%

COCC(=O)NNc1[nH]c(-c2ccc(OC)cc2)cc1C#N
inactive: NCI-H23 lung 100% | NCI-H226 lung 106% | NCI-H322M lung 33.4% | NCI-H460 lung 117% | HOP-92 NSCLC 95.4% | NCI-H522 lung 104% | A549/ATCC NSCLC 112% | 786-0 renal 95.3% | COLO 205 colon 115%

CCNc1nnc(COc2ccc(CNC(=O)CCCC/C=C/C(C)C)cc2OC)o1
inactive: NCI-H23 lung 93.7% | NCI-H226 lung 101% | NCI-H322M lung 107% | NCI-H460 lung 103% | HOP-92 NSCLC 98.3% | NCI-H522 lung 83.7% | A549/ATCC NSCLC 97% | 786-0 renal 95.5% | COLO 205 colon 110%

CCCCCSc1ccc2nc(NC(=O)OCC)sc2c1
inactive: NCI-H23 lung 18.5% | NCI-H226 lung 21.7% | NCI-H322M lung 41.3% | NCI-H460 lung 10.5% | HOP-92 NSCLC 31.7% | NCI-H522 lung 20.8% | A549/ATCC NSCLC 34.6% | 786-0 renal 33.6%

COc1ccc2c(c1)/C(=C/c1c(-c3cc(OC)c(OC)c(OC)c3)nc3sccn13)C(=O)N2
inactive: NCI-H23 lung 99.1% | NCI-H226 lung 97% | NCI-H322M lung 92.3% | NCI-H460 lung 108% | HOP-92 NSCLC 31.7% | NCI-H522 lung 86.5% | A549/ATCC NSCLC 110% | 786-0 renal 95.7% | COLO 205 colon 107%

O=C(Nc1ccccc1)Nc1ccc(Nc2ncnc3sc4c(c23)CCCC4)cc1
inactive: NCI-H23 lung 100% | NCI-H226 lung 89.9% | NCI-H322M lung 106% | NCI-H460 lung 104% | HOP-92 NSCLC 101% | NCI-H522 lung 93% | A549/ATCC NSCLC 73.9% | 786-0 renal 110%

COc1ccc(/C=C(/C(=O)N2CCN(c3ccc(C)cc3)CC2)c2cc(OC)c(OC)c(OC)c2)cc1N
active: NCI-H460 lung 5.51% | NCI-H522 lung -12.8% | COLO 205 colon -43.9%
inactive: NCI-H23 lung 38.1% | NCI-H226 lung 98.3% | NCI-H322M lung 43.7% | HOP-92 NSCLC 17.6% | A549/ATCC NSCLC 23.1% | 786-0 renal 18.5%

CC(C)OC(=O)[C@H](C)N[P@@](=O)(OC[C@@]1(C)O[C@@H](n2cc(F)c(N)nc2=O)C[C@@H]1O[P@](=O)(N[C@@H](C)C(=O)OC(C)C)Oc1ccccc1)Oc1ccccc1
inactive: NCI-H23 lung 94.4% | NCI-H226 lung 96.4% | NCI-H322M lung 102% | NCI-H460 lung 28.7% | HOP-92 NSCLC 85.1% | NCI-H522 lung 85.6% | A549/ATCC NSCLC 92.2% | 786-0 renal 104%

O=S(=O)(O)CCI
inactive: NCI-H23 lung 102% | NCI-H226 lung 95.9% | NCI-H322M lung 101% | NCI-H460 lung 104% | HOP-92 NSCLC 103% | NCI-H522 lung 103% | A549/ATCC NSCLC 114% | 786-0 renal 106% | COLO 205 colon 111%

COC(=O)c1ccc(C(=Nc2ccc(N(C)C(=O)CN3CCN(C)CC3)cc2)c2c(O)[nH]c3ccc(C(=O)OC)cc23)cc1
inactive: NCI-H23 lung 35.4% | NCI-H226 lung 33% | NCI-H322M lung 47.3% | NCI-H460 lung 43.7% | HOP-92 NSCLC 51.1% | NCI-H522 lung 19% | A549/ATCC NSCLC 35.6% | 786-0 renal 36.4% | COLO 205 colon 21.8%

COc1cccc(Cn2cc3c(c2)-c2oncc2CC3)c1
active: NCI-H460 lung 1.35% | COLO 205 colon 9.83%
inactive: NCI-H23 lung 16.3% | NCI-H226 lung 13.8% | NCI-H322M lung 19.2% | HOP-92 NSCLC 97.1% | NCI-H522 lung 29.5% | A549/ATCC NSCLC 28.3% | 786-0 renal 30.2%

O=C(CCCC(=O)Nc1ccc(Cn2nnc3cc(Cl)c(Cl)cc32)cc1)Nc1ccc(CN2N=NC3C=C(Cl)C(Cl)=CC32)cc1 (centres undefined)
inactive: NCI-H23 lung 62.2% | NCI-H226 lung 72.7% | NCI-H322M lung 74% | NCI-H460 lung 84.1% | HOP-92 NSCLC 64.7% | NCI-H522 lung 62.4% | A549/ATCC NSCLC 74.5% | 786-0 renal 85.3%

OCC(O)C(O)CC1SCCS1 (centres undefined)
inactive: NCI-H23 lung 97.3% | NCI-H226 lung 91.9% | NCI-H322M lung 109% | NCI-H460 lung 108% | HOP-92 NSCLC 104% | NCI-H522 lung 96.6% | A549/ATCC NSCLC 101% | 786-0 renal 96% | COLO 205 colon 106%

COc1cc(-c2c3c(cn2CCN2CCCCC2)-c2oncc2CC3)cc(OC)c1OC
inactive: NCI-H23 lung 98.6% | NCI-H226 lung 90.2% | NCI-H322M lung 110% | NCI-H460 lung 101% | HOP-92 NSCLC 81.8% | NCI-H522 lung 90.9% | A549/ATCC NSCLC 101% | 786-0 renal 105% | COLO 205 colon 103%

C=CCSc1nnc(COc2ccc3c(C)c(Cc4ccccc4)c(=O)oc3c2C)o1
inactive: NCI-H23 lung 102% | NCI-H226 lung 95% | NCI-H322M lung 99.2% | NCI-H460 lung 103% | HOP-92 NSCLC 100% | NCI-H522 lung 81.8% | A549/ATCC NSCLC 101% | 786-0 renal 102% | COLO 205 colon 117%

Cc1ccc(OCCn2ccc(=O)n(CCOc3ccc(Cl)cc3C(=O)c3cc(C)cc(C)c3)c2=O)cc1
inactive: NCI-H23 lung 54.4% | NCI-H226 lung 62.9% | NCI-H322M lung 84.1% | NCI-H460 lung 37.2% | HOP-92 NSCLC 45.9% | NCI-H522 lung 23.3% | A549/ATCC NSCLC 41.7% | 786-0 renal 57.4%

O=C(O)CC1Cc2ccccc2C1C(=O)O (centres undefined)
inactive: NCI-H23 lung 93.5% | NCI-H226 lung 102% | NCI-H322M lung 113% | NCI-H460 lung 106% | HOP-92 NSCLC 108% | NCI-H522 lung 95.9% | A549/ATCC NSCLC 103% | 786-0 renal 105%

CC1(C)Oc2cc3oc(=O)ccc3cc2C[C@@H]1OCCOS(=O)(=O)c1ccc(C#N)cc1
inactive: NCI-H23 lung 91.8% | NCI-H226 lung 87.8% | NCI-H322M lung 105% | NCI-H460 lung 93% | HOP-92 NSCLC 91.4% | NCI-H522 lung 77.8% | A549/ATCC NSCLC 92.5% | 786-0 renal 100%

CCCC(CCC)Oc1ccc(CCCC2=C(O)c3ccccc3C(=O)C2=O)cc1
active: NCI-H322M lung -1.08% | NCI-H460 lung 9.9%
inactive: NCI-H23 lung 26.9% | NCI-H226 lung 32.6% | HOP-92 NSCLC 28.1% | NCI-H522 lung 30.2% | A549/ATCC NSCLC 32.1% | 786-0 renal 42.2% | COLO 205 colon 43.9%

COC(=O)Nc1nc2ccc(C(=O)c3ccccc3N(C)C3COC3)cc2[nH]1
inactive: NCI-H23 lung 54.4% | NCI-H226 lung 49.6% | NCI-H322M lung 49.5% | NCI-H460 lung 13.5% | HOP-92 NSCLC 41.1% | NCI-H522 lung 13.1% | A549/ATCC NSCLC 42.4% | 786-0 renal 34.4%

O=C1/C(=C/c2ccc(Cl)cc2)CCC/C1=C\c1ccc(Cl)cc1
inactive: NCI-H23 lung 70.7% | NCI-H226 lung 104% | NCI-H322M lung 99.6% | NCI-H460 lung 97.7% | HOP-92 NSCLC 74.4% | NCI-H522 lung 83% | A549/ATCC NSCLC 65.7% | 786-0 renal 91.3% | COLO 205 colon 73.3%

Cc1ccc([C@@H]2C[C@H](O)Cc3ccccc3N2)s1
inactive: NCI-H23 lung 90.7% | NCI-H226 lung 124% | NCI-H322M lung 110% | NCI-H460 lung 101% | HOP-92 NSCLC 78.8% | NCI-H522 lung 117% | A549/ATCC NSCLC 104% | 786-0 renal 114% | COLO 205 colon 98.8%
